# Results reported in ChEMBL document CHEMBL4513216, “Probing the Open Global Health Chemical Diversity Library for Multistage-Active Starting Points for Next-Generation Antimalarials” (ACS Infect Dis, 2020).
# About 2,100 (3.2%) of roughly 65,000 compounds showed an effect of 50% or more. The median lay at about -52%. This is one part of a sample in which strong results are shown more often than they occur.
# System: Plasmodium falciparum
# Experiment: Screen against P. falciparum Asexual Blood Stage (ABS), at 5uM
# Format: functional, Dd2
# Settings: tested at 5 uM
row,SMILES,INHIBITION [%]
1,CN(C)C(=O)c1cn[nH]c1C1(C)CCCN(Cc2ccccn2)C1 (stereo unspecified),-73.2
2,Cc1ccc(NC2CCN(C(=O)c3cccc4[nH]ncc34)CC2)nn1,-12.4
3,CCNC(=O)c1cn2cc(-c3ccccc3Cl)n(CC3CC3)c(=O)c2n1,43.7
4,CC(C1CCN(Cc2cccc(OC(F)F)c2)CC1)N1CCOCC1 (stereo unspecified),68.3
5,COc1cccc(CN(C)C(=O)CN2CC(n3nc(C)cc3C)C2)c1,63.3
6,C[C@]1(O)CN(CC(=O)N2CCCC2)CC[C@@H]1Oc1cccc(F)c1,25
7,Cn1nc(C(=O)N2CCSCC2)cc1NC(=O)c1ccco1,-104
8,CCC(N)c1ccccc1OCC(=O)N1CCCC1 (stereo unspecified),52.5
9,Cc1[nH]c2ccc(Cl)cc2c1CCNc1ncnc2c1CCNC2,52
10,Cc1nc(C)n(CC2CCCN2Cc2nc(-c3ccco3)no2)n1 (stereo unspecified),-131
11,O=C(c1ncccn1)N1C[C@H]2CCC[C@@]2(COc2ccccn2)C1,14.9
12,NCCn1nc(C2CCN(C(=O)CC3CCCCC3)C2)c2nccnc21 (stereo unspecified),-16.3
13,CCCN1CCC(NCc2ccncc2)CC1,-47.1
14,COc1cccc(C2CCCN2CCCNS(C)(=O)=O)c1 (stereo unspecified),-0.589
15,O=c1[nH]c(-c2ccncc2)ncc1-c1ccnc(NC2CCCCC2)n1,-61.7
16,OC1(CN2CCCC2)CCCN(Cc2c[nH]c(CC3CCCC3)n2)C1 (stereo unspecified),37.2
17,Cc1cnn(C2CN(CC(O)c3ccccc3)C2)c1 (stereo unspecified),40.9
18,O=S(=O)(c1ccccc1)N1CCC2(CCCN2CC2CCCC2)C1 (stereo unspecified),48
19,CC(C)N1CCO[C@@H]2CN(S(=O)(=O)c3cccs3)CC[C@@H]2C1,52.1
20,Cc1ccc(CN2CCCC3(CCCN3S(C)(=O)=O)C2)s1 (stereo unspecified),-71.7
21,CNC(=O)COC1COC2(CCN(Cc3ccncc3F)CC2)C1 (stereo unspecified),-146
